Source: the supplement of paper PMC3334620
In all, about 33,000 sequences were measured (“E-score (-0.5 to 0.5)”: median about -0.015, highest 2% from about 0.3 on). The sample holds the highest values, similar sequences and a random draw of the others, so the mix is not that of the screen.

What follows are sequences tested against T1, Abf1 (UniProt P14164) (assay: PBM E-score (8-mer binding enrichment) (E-score (-0.5 to 0.5)); higher = stronger / more preferred TF binding). Settings: protein concentration: 200 nM; construct: GST-full length.
T1 sequence: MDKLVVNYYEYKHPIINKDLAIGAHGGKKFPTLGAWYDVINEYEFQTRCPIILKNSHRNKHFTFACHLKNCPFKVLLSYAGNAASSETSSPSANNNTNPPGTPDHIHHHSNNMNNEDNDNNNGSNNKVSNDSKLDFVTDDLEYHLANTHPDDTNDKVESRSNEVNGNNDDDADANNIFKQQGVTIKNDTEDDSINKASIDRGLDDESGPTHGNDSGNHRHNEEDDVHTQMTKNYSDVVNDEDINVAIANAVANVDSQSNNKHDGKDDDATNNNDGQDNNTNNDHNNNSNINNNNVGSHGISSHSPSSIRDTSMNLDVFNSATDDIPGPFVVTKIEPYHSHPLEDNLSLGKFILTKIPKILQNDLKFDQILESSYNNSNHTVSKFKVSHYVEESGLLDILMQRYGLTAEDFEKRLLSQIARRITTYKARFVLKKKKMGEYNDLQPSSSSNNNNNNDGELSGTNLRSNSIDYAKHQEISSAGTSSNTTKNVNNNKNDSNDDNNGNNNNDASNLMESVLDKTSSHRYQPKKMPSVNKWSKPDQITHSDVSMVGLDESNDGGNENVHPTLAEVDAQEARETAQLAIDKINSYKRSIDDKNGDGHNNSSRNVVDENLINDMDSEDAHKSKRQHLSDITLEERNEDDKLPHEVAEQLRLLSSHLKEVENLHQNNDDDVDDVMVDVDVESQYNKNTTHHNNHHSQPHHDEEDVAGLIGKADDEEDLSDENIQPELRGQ
Method: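 Universal 'all 10-mer' protein binding microarrays (Agilent AMADID 015681) probed with GST-tagged S. cerevisiae TFs (full-length or DBD) made by in vitro transcription/translation (PURExpress), about 100-200 nM. Bound TF was detected with fluorescent anti-GST. Each ungapped 8-mer (which stands for itself and its reverse complement) is scored by the PBM enrichment score (E-score), a modified Wilcoxon-Mann-Whitney statistic from -0.5 to +0.5, computed with the Universal PBM Analysis Suite. Scale: above 0.35 generally sequence-specific binding.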

Sequence | PBM E-score
GAACTCTC | -0.211
AATACTTC | -0.0521
CGCGGCGC | -0.00706
AAATCGTA | 0.267
ATGTTACG | 0.087
CATCAGAC | -0.02
AATCGCGA | 0.176
GCGGAAAC | -0.206
CACGACGA | 0.263
GGTGATCA | 0.305
ATTGTGGG | -0.127
ATCGTCGG | 0.218
ACGGCAAT | 0.277
CCTGTCTC | -0.123
ACATCGTG | 0.185
TAATATCA | 0.344
AACGATCT | 0.303
CGAGGTTA | -0.00406
ATGACACA | 0.266
AGGGTGAG | -0.102
CGATACAG | -0.0796
CCGGAGCA | -0.291

Sequence | PBM E-score
AAAACGAC | 0.323
CGTCGTGC | 0.315
CACGACAC | 0.296
CCCCCAGA | -0.326
GAACACAA | -0.0576
AACTGCTG | -0.0316
GAGTGAGA | 0.0215
ATGACTGA | -0.0877
ACAGGTAC | -0.146
CGTTCAGA | 0.0456
ACATACGA | 0.356
AATACGGG | 0.202
GACATTAA | 0.227
CCCTCTAA | -0.23
CAAATCCC | -0.184
ACATCAGT | -0.0164
AGTTCTTC | -0.0427
GAGTACGA | 0.0499
CTTAGCGA | 0.0369
CTACCTTC | 0.0107
TCCGTAGA | 0.143
GCTGACAC | 0.0512

Sequence | PBM E-score
GTGATCAC | 0.386
CAATCACC | 0.0554
CGTGTGGC | 0.0664
ATGTACGG | 0.241
GACGGCTA | 0.0813
ACCCGTAG | -0.248
GTCCCAAC | 0.0207
GTGATTTA | 0.317
GCGAATGA | 0.173
GTAAACCA | -0.0676
CTAACGAC | 0.263
CTCATGTC | 0.0937
ATATCATA | 0.33
ACGGACGA | 0.263
CCTCGTGA | 0.363
GTGATGCA | 0.185
CAGTCGAC | 0.137
AAAGTGAA | -0.0183
CGTGATAG | 0.221
AAATATCG | 0.271
CGCTCTAA | 0.108
CGACGACC | 0.243

Sequence | PBM E-score
AGCGAGAT | 0.0588
TATCATGA | 0.306
CGTACACA | 0.318
CGGTCGCC | -0.00137
CTCCTCCC | -0.201
ACGACTAA | 0.0761
CGCCTGTA | -0.234
CCGACATC | 0.218
GTCGTCAC | 0.35
GAATACGA | 0.253
GTGATTAA | 0.249
CGTACGGA | 0.355
TCCTACGA | 0.347
AACACTGC | -0.155
CCTAAACA | -0.224
TCGATTAA | 0.0311
ACTTAGGC | -0.111
AATGTCGG | -0.0313
ATTTCTTA | 0.0563
GATCTTGC | 0.0639
